Measurements as given in PubChem BioAssay AID1159580 (chemical genetic matrix, 2015).
Screen size: about 5,500 compounds; about 2,000 (36%) were called active. Not shown: some 18% with an inconclusive outcome. Cut-off read from the data, not from the text of the source: active = normalized growth mostly below about 0.91 (no sharp cut-off); inconclusive = no clear call, values can overlap the other calls; inactive = mostly above about 0.92. The list shows a part of the results.

Assay: chemical genetic growth profiling, strain panel (AID 1159580);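 note: tested at 20 µM; growth read once vehicle control cultures reached saturation at 30 °C; 1 = growth at the plate median or of vehicle wells; lower values mean less growth of the strain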
Details: S. cerevisiae deletion strains, growth OD
[1] = locus YAL021C, strain ccr4, hits give low values
[2] = locus YAL026C, strain drs2, hits give low values
[3] = locus YAL030W, strain snc1, hits give low values
[4] = locus YBL061C, strain skt5, hits give low values
[5] = locus YBR009C, strain hhf1, hits give low values
[6] = locus YBR023C, strain chs3, hits give low values
[7] = locus YBR171W, strain sec66, hits give low values
[8] = locus YBR231C, strain swc5, hits give low values
[9] = locus YBR279W, strain paf1, hits give low values
[10] = locus YCL011C, strain gbp2, hits give low values
[11] = locus YCL016C, strain dcc1, hits give low values
[12] = locus YCL069W, strain vba3, hits give low values
[13] = locus YCR088W, strain abp1, hits give low values
[14] = locus YDL005C, strain med2, hits give low values
[15] = locus YDL040C, strain nat1, hits give low values
[16] = locus YDR001C, strain nth1, hits give low values
[17] = locus YDR069C, strain doa4, hits give low values
[18] = locus YDR137W, strain rgp1, hits give low values
[19] = locus YDR159W, strain sac3, hits give low values
[20] = locus YDR297W, strain sur2, hits give low values
[21] = locus YDR334W, strain swr1, hits give low values
[22] = locus YDR335W, strain msn5, hits give low values
[23] = locus YDR392W, strain spt3, hits give low values
[24] = locus YEL003W, strain gim4, hits give low values
[25] = locus YEL037C, strain rad23, hits give low values
[26] = locus YEL061C, strain CIN8 (second series), hits give low values
[27] = locus YER015W, strain faa2, hits give low values
[28] = locus YER016W, strain bim1, hits give low values
[29] = locus YER111C, strain swi4, hits give low values
[30] = locus YER155C, strain BEM2 (second series), hits give low values
[31] = locus YFR010W, strain ubp6, hits give low values
[32] = locus YGL167C, strain pmr1, hits give low values
[33] = locus YGL173C, strain kem1, hits give low values
[34] = locus YGL227W, strain vid30, hits give low values
[35] = locus YGL240W, strain doc1, hits give low values
[36] = locus YGL253W, strain hxk2, hits give low values
[37] = locus YHR013C, strain ard1, hits give low values
[38] = locus YHR027C, strain rpn1, hits give low values
[39] = locus YHR030C, strain SLT2, hits give low values
[40] = locus YHR079C, strain IRE1, hits give low values
[41] = locus YHR142W, strain chs7, hits give low values
[42] = locus YJL092W, strain hpr5, hits give low values
[43] = locus YJL095W, strain BCK1 (second series), hits give low values
[44] = locus YJL095W, strain BCK1, hits give low values
[45] = locus YJL115W, strain asf1, hits give low values
[46] = locus YJL129C, strain trk1, hits give low values
[47] = locus YJL154C, strain vps35, hits give low values
[48] = locus YJL164C, strain tpk1, hits give low values
[49] = locus YJL166W, strain qcr8, hits give low values
[50] = locus YJL187C, strain SWE1, hits give low values
[51] = locus YJR066W, strain TOR1, hits give low values
[52] = locus YKL160W, strain elf1, hits give low values
[53] = locus YKR026C, strain gcn3, hits give low values
[54] = locus YKR091W, strain srl3, hits give low values
[55] = locus YLL001W, strain dnm1, hits give low values
[56] = locus YLL026W, hits give low values
[57] = locus YLL041C, strain sdh2, hits give low values
[58] = locus YLR027C, strain aat2, hits give low values
[59] = locus YLR113W, strain HOG1, hits give low values
[60] = locus YLR221C, strain rsa3, hits give low values
[61] = locus YLR258W, strain gsy2, hits give low values
[62] = locus YLR262C, strain YPT6 (second series), hits give low values
[63] = locus YLR320W, strain mms22, hits give low values
[64] = locus YLR342W, strain FKS1, hits give low values
[65] = locus YLR357W, strain rsc2, hits give low values
[66] = locus YLR370C, strain arc18, hits give low values
[67] = locus YLR384C, strain iki3, hits give low values
[68] = locus YML120C, strain ndi1, hits give low values
[69] = locus YMR058W, strain fet3, hits give low values
[70] = locus YMR125W, strain sto1, hits give low values
[71] = locus YMR129W, hits give low values
[72] = locus YMR205C, strain PFK2, hits give low values
[73] = locus YMR231W, strain pep5, hits give low values
[74] = locus YNL071W, strain lat1, hits give low values
[75] = locus YNL183C, strain NPR1, hits give low values
[76] = locus YNL209W, strain ssb2, hits give low values
[77] = locus YNL248C, strain rpa49, hits give low values
[78] = locus YNL322C, strain KRE1 (second series), hits give low values
[79] = locus YNR049C, strain mso1, hits give low values
[80] = locus YOR001W, strain rrp6, hits give low values
[81] = locus YOR070C, strain gyp1, hits give low values
[82] = locus YOR080W, strain dia2, hits give low values
[83] = locus YOR083W, strain WHI5, hits give low values
[84] = locus YOR106W, strain vam3, hits give low values
[85] = locus YOR231W, strain MKK1, hits give low values
[86] = locus YOR265W, strain rbl2, hits give low values
[87] = locus YOR270C, strain vph1, hits give low values
[88] = locus YOR290C, strain snf2, hits give low values
[89] = locus YPL051W, strain arl3, hits give low values
[90] = locus YPL078C, strain atp4, hits give low values
[91] = locus YPL106C, strain sse1, hits give low values
[92] = locus YPL240C, strain hsp82, hits give low values
[93] = locus YPL256C, strain CLN2, hits give low values
[94] = locus YAL013W, strain DEP1, hits give low values
[95] = locus YAL040C, strain CLN3, hits give low values
[96] = locus YCL061C, strain MRC1 (second series), hits give low values
[97] = locus YDR150W, strain NUM1, hits give low values
[98] = locus YDR363W, strain ESC2, hits give low values
[99] = locus YER002W, strain NOP16, hits give low values
[100] = locus YGR078C, strain PAC10, hits give low values
[101] = locus YGR229C, strain SMI1, hits give low values
[102] = locus YJR075W, strain HOC1, hits give low values
[103] = locus YMR263W, strain SAP30, hits give low values
[104] = locus YMR307W, strain GAS1, hits give low values
[105] = locus YNL128W, strain TEP1, hits give low values
[106] = locus YNL175C, strain NOP13, hits give low values
[107] = locus YNL197C, strain WHI3, hits give low values
[108] = locus YNL224C, strain SQS1, hits give low values
[109] = locus YOR083W, strain WHI5 (second series), hits give low values
[110] = locus YPL055C, strain LGE1, hits give low values
[111] = locus YPL241C, strain CIN2, hits give low values

Measured: normalized growth

O=C(O)[C@H]1/C(=C/CO)O[C@@H]2CC(=O)N21
inactive: [1] 0.992 | [2] 0.991 | [3] 0.992 | [4] 0.955 | [5] 1.01 | [6] 0.978 | [7] 0.983 | [8] 1.02 | [9] 0.976 | [10] 1.02 | [11] 0.972 | [12] 0.986 | [13] 0.986 | [14] 0.971 | [15] 0.982 | [16] 0.981 | [17] 1.01 | [18] 0.982 | [19] 0.97 | locus YDR195W, strain ref2 0.96 | [20] 1 | [21] 0.988 | [22] 0.976 | [23] 0.883 | [24] 1 | [25] 0.985 | [26] 0.986 | [27] 0.996 | [28] 0.957 | [29] 0.973 | [30] 0.999 | [31] 1.02 | [32] 0.986 | [33] 0.997 | [34] 0.971 | [35] 1.01 | [36] 0.959 | [37] 0.957 | [38] 0.992 | [39] 0.964 | [40] 0.959 | [41] 0.959 | [42] 0.999 | [43] 1 | [44] 0.991 | [45] 0.983 | [46] 0.941 | [47] 0.982 | [48] 0.993 | [49] 1.03 | [50] 0.995 | [51] 0.936 | [52] 0.955 | [53] 0.99 | [54] 0.986 | [55] 0.984 | [56] 0.987 | [57] 1.02 | [58] 1 | [59] 0.974 | [60] 1.01 | [61] 1 | [62] 1.02 | [63] 1.01 | [64] 0.965 | [65] 0.931 | [66] 0.972 | [67] 0.98 | [68] 0.997 | [69] 0.993 | [70] 0.954 | [71] 0.981 | [72] 0.99 | [73] 0.983 | [74] 0.996 | [75] 0.952 | [76] 0.98 | [77] 0.935 | [78] 0.973 | [79] 0.972 | [80] 1.03 | [81] 0.994 | [82] 0.988 | [83] 0.909 | [84] 0.952 | [85] 0.987 | [86] 0.993 | [87] 1 | [88] 0.986 | [89] 0.979 | [90] 0.967 | [91] 0.979 | [92] 1.01 | [93] 0.959

Oc1cc2c(cc1O)[C@H]1c3ccccc3CN[C@@H]1CC2
inactive: [95] 1.01 | [98] 0.985 | [99] 1.03 | [100] 1 | [103] 1 | [105] 1.01 | [106] 1.03 | [107] 1.02 | [108] 1.02 | [109] 1.01
active: [94] 0.9 | [96] 0.845 | [97] 0.848 | [101] 0.685 | [102] 0.843 | [104] 0.871 | [110] 0.864 | [111] 0.925

Oc1cc2c(cc1O)C(c1ccccc1)CNCC2 (configuration not stated)
inactive: [94] 0.977 | [1] 0.972 | [2] 0.988 | [3] 1.01 | [95] 1.03 | [4] 0.996 | [5] 1.05 | [6] 0.998 | [7] 0.912 | [8] 1.01 | [9] 0.988 | [10] 0.984 | [11] 1 | [96] 0.982 | locus YCL061C, strain MRC1, hits give low values 0.992 | [12] 1 | [13] 0.999 | [14] 1 | [15] 1.01 | [16] 0.994 | [17] 0.974 | [18] 0.967 | [97] 0.963 | [19] 1.01 | locus YDR195W, strain ref2 1.07 | [20] 0.996 | [21] 0.963 | [22] 0.979 | [98] 0.983 | [23] 0.845 | [24] 0.976 | [25] 1 | [26] 0.99 | [99] 1 | [27] 1.02 | [28] 1.01 | [29] 0.993 | [30] 1.01 | [31] 0.95 | [32] 0.994 | [33] 1 | [34] 1.01 | [35] 1.05 | [36] 0.991 | [101] 0.958 | [37] 0.96 | [38] 0.989 | [39] 0.986 | [40] 0.989 | [41] 0.916 | [42] 0.974 | [43] 1.01 | [44] 0.98 | [45] 0.991 | [46] 0.921 | [47] 1 | [48] 0.967 | [49] 0.995 | [50] 1 | [51] 0.943 | [52] 0.942 | [53] 0.995 | [54] 1 | [55] 0.989 | [56] 1 | [57] 0.989 | [58] 0.977 | [59] 0.979 | [60] 0.948 | [61] 1.02 | [62] 0.919 | [63] 0.966 | [64] 0.994 | [65] 1.04 | [66] 0.991 | [67] 1.01 | [68] 0.94 | [69] 0.945 | [70] 1.02 | [71] 0.984 | [72] 1.06 | [73] 1.02 | [104] 0.992 | [74] 0.964 | [105] 0.981 | [106] 1.04 | [75] 0.952 | [107] 1.03 | [76] 0.997 | [108] 0.993 | [77] 0.93 | [78] 0.989 | [79] 1 | [80] 0.918 | [81] 0.992 | [82] 1 | [109] 1.02 | [83] 0.922 | [84] 0.919 | [85] 0.941 | [86] 0.997 | [87] 0.967 | [88] 0.92 | [89] 0.938 | [110] 0.948 | [90] 0.945 | [91] 0.972 | [92] 0.983 | [111] 0.997 | [93] 0.984

NC1CCc2cc(O)c(O)cc2C1 (configuration not stated)
inactive: [94] 0.978 | [95] 1.01 | [96] 1.01 | [97] 1.01 | [98] 0.979 | [99] 1.02 | [100] 1.04 | [102] 0.985 | [103] 0.997 | [105] 1.01 | [106] 1.02 | [107] 1.01 | [108] 1.01 | [109] 1.08 | [110] 0.976
